Tests used:
[1] = biological target: T1, Muscle, skeletal receptor tyrosine-protein kinase (Homo sapiens) (UniProt O15146); conditions: at 1 µM;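 also: reported value is the mean percent inhibition of MuSK kinase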
T1 sequence (whole entry): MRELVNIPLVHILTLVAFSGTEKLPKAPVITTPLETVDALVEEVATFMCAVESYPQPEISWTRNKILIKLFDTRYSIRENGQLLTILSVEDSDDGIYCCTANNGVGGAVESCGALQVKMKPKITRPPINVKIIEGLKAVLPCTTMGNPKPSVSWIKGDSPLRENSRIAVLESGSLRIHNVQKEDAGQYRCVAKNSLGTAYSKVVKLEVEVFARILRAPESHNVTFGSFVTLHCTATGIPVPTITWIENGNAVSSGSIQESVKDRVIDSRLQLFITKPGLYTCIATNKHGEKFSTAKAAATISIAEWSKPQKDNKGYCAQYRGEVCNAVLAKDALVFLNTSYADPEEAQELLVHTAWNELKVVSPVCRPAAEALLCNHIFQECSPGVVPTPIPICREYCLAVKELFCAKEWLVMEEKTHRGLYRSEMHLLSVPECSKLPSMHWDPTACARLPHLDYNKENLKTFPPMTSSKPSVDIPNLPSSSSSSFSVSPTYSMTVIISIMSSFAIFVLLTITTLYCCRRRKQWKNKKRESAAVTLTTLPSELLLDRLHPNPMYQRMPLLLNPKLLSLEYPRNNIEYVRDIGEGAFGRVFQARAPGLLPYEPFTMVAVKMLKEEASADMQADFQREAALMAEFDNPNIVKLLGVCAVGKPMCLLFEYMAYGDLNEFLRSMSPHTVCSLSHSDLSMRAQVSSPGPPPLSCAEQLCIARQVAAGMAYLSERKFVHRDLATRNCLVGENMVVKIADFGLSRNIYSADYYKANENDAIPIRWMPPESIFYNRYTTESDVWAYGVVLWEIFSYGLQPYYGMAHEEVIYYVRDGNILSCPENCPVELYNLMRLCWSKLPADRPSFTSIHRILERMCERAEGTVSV

[2] = biological target: Platelet-derived growth factor receptor alpha (Homo sapiens) (UniProt P16234); conditions: at 0.1 µM
Sequence of Platelet-derived growth factor receptor alpha (Homo sapiens) (P16234 whole entry): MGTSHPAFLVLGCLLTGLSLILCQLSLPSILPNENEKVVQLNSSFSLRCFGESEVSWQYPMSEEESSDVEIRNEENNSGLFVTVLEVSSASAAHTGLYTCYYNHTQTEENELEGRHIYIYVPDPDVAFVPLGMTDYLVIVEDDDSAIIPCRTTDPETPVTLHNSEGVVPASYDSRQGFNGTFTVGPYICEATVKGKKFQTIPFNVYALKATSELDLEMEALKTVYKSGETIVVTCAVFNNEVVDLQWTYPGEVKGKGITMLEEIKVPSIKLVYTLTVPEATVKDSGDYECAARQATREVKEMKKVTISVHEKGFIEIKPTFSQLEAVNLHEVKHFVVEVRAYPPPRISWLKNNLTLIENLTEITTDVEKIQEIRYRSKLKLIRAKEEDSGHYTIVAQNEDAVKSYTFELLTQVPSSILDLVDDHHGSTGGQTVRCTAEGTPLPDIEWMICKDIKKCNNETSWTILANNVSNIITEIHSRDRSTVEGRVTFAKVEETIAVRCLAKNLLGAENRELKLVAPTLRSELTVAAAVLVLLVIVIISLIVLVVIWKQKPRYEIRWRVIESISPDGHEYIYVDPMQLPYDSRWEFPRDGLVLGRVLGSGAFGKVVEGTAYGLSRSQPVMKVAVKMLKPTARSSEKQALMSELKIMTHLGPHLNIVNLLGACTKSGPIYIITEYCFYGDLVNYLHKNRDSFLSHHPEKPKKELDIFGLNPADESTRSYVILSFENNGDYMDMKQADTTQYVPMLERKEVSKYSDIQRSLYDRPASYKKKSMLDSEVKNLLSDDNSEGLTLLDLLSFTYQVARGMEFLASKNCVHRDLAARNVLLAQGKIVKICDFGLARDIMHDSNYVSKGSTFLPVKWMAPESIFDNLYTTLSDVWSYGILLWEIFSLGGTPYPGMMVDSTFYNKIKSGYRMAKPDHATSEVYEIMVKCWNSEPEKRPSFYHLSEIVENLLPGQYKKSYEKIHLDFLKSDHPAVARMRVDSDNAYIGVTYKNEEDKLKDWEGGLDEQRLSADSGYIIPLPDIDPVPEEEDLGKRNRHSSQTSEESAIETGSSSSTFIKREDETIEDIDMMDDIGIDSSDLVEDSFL

[3] = biological target: Platelet-derived growth factor receptor alpha (Homo sapiens) (UniProt P16234); conditions: at 1 µM
[4] = system: Platelet-derived growth factor receptor alpha (Homo sapiens), P16234 [D842V]; conditions: at 0.1 µM
Sequence of Platelet-derived growth factor receptor alpha (Homo sapiens), P16234 [D842V] (P16234 whole entry D842V): as the sequence (P16234 whole entry) above, with D842V counted along it

[5] = system: Platelet-derived growth factor receptor alpha (Homo sapiens), P16234 [D842V]; conditions: at 1 µM
[6] = system: Platelet-derived growth factor receptor alpha (Homo sapiens), P16234 [T674I]; conditions: at 0.1 µM
Sequence of Platelet-derived growth factor receptor alpha (Homo sapiens), P16234 [T674I] (P16234 whole entry T674I): as the sequence (P16234 whole entry) above, with T674I counted along it

[7] = system: Platelet-derived growth factor receptor alpha (Homo sapiens), P16234 [T674I]; conditions: at 1 µM
[8] = system: Platelet-derived growth factor receptor alpha (Homo sapiens), P16234 [V561D]; conditions: at 0.1 µM
Sequence of Platelet-derived growth factor receptor alpha (Homo sapiens), P16234 [V561D] (P16234 whole entry V561D): as the sequence (P16234 whole entry) above, with V561D counted along it

[9] = system: Platelet-derived growth factor receptor alpha (Homo sapiens), P16234 [V561D]; conditions: at 1 µM
[10] = biological target: Platelet-derived growth factor receptor beta (Homo sapiens) (UniProt P09619); conditions: at 0.1 µM;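 also: reported value is the mean percent inhibition of the kinase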
Sequence of Platelet-derived growth factor receptor beta (Homo sapiens) (P09619 whole entry): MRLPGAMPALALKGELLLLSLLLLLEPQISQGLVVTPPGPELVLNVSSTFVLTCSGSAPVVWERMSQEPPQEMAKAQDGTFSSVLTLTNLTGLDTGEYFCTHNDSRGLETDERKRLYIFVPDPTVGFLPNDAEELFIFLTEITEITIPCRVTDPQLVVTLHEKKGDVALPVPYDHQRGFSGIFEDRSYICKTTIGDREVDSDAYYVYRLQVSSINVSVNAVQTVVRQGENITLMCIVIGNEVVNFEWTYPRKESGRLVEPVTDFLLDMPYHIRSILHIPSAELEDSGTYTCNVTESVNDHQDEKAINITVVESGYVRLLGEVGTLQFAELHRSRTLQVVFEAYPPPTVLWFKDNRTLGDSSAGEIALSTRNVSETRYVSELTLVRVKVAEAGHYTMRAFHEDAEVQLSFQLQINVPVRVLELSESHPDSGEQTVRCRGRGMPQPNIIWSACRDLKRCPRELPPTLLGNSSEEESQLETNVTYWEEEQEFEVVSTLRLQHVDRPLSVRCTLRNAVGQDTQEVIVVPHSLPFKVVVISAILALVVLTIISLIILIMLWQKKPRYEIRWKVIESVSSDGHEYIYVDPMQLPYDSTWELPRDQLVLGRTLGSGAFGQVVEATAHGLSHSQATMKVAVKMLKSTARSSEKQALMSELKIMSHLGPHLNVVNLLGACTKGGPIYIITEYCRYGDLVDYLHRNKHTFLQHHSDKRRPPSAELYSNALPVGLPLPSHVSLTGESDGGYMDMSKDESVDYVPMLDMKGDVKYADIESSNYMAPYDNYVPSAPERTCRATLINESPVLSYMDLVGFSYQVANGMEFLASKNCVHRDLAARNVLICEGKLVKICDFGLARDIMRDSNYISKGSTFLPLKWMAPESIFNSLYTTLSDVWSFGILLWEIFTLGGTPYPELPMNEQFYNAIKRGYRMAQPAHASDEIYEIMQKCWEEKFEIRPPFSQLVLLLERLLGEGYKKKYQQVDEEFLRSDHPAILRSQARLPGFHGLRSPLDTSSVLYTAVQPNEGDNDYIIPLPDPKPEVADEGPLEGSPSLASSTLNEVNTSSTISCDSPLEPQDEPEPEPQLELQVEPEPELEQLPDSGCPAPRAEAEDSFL

Structure (SMILES)	inhibition [1]	inhibition [2]	inhibition [3]	inhibition [4]	inhibition [5]	inhibition [6]	inhibition [7]	inhibition [8]	inhibition [9]	inhibition [10]
Nc1ncnc2occ(-c3ccc(NC(=O)Nc4cc(C(F)(F)F)cc(C(F)(F)F)c4)cc3)c12	89.3%	79.8%	79.7%	14.7%	66.7%	60.3%	94.9%	90.5%	96%	67.8%
O=C1NC(=O)C(c2ccccc2Cl)=C1Nc1cccc(O)c1	6.51%	5.26%	9.63%	0.89%	-0.58%	1.6%	2.66%	1.34%	2.14%	4.9%
CN(C)c1cc2c(Nc3ccc4nc(Cc5ccccc5)[nH]c4c3)ncnc2cn1	0.22%	9.58%	24.4%	4.07%	5.67%	5.35%	6.9%	5.97%	22.8%	5.76%
NC(=O)c1cccc(Nc2nccc(Nc3cccc4[nH]ncc34)n2)c1	15.3%	23.7%	71.3%	13.2%	67.7%	-2.44%	4.54%	20.7%	70.4%	42.1%
Cc1ccc(C(=O)NC2CCCCC2)cc1-c1ccc(C(=O)NCC2CC2)cc1	8.57%	12.3%	12.8%	2.47%	1.67%	4.09%	-1.01%	1.21%	17.2%	6.66%
CCCN1CCC(Oc2cc(Nc3nc(Nc4cccc(F)c4C(N)=O)c4cc[nH]c4n3)c(OC)cc2Cl)CC1	8.65%	3.93%	11.6%	0.78%	-0.29%	2.51%	1.04%	1.89%	4.25%	4.35%
CS(=O)(=O)CCNCc1ccc(-c2ccc3ncnc(Nc4ccc(OCc5ccccc5)c(Cl)c4)c3c2)o1	4.27%	6.84%	9.41%	2.28%	2.49%	8.72%	11.1%	4.4%	4.91%	2.08%
[O-][S+]1CCN(Cc2ccc(-c3ccc4ncnc(Nc5ccc(OCc6ccccc6)c(F)c5)c4c3)o2)CC1	3.05%	3.33%	4.2%	2.67%	1.42%	2.19%	3.59%	0.45%	3.92%	1.19%
CN1CCC(C(=O)Nc2n[nH]c3nnc(-c4ccccc4)cc23)CC1	5.06%	5.74%	16.5%	3.37%	3.2%	6.86%	7.55%	7.2%	6.38%	2.43%
COc1cc2ncn(-c3cc(O[C@@H](C)c4ccccc4Cl)c(C(N)=O)s3)c2cc1OC	14.1%	37.9%	73.8%	27%	77.1%	7.94%	50%	32.4%	81.5%	29.8%
CCn1c(-c2nonc2N)nc2c(C#CC(C)(C)O)nc(CN3CCCC3)cc21	4.26%	7.83%	13.1%	3.09%	5.71%	2.75%	0.39%	2.19%	6.46%	3.33%
Fc1cccc(COc2ccc(Nc3ncnc4sc(-c5cccs5)cc34)cc2Cl)c1	2.36%	2.17%	5.87%	1.25%	2.11%	3.52%	9.66%	4.39%	4.26%	3.06%
O=C1NC(=O)C(c2ccc(Cl)cc2)=C1Nc1ccc(Cl)c(C(=O)O)c1	2.23%	1.93%	7.23%	1.16%	2.61%	0.45%	1.25%	3.89%	3.15%	4.09%
CCn1c(-c2nonc2N)nc2c(C#CC(C)(C)O)nc(OC[C@@H](N)c3ccccc3)cc21	2.97%	3.38%	30.9%	3.93%	39%	1.39%	27.6%	-2.3%	19.5%	7.96%
CCN1CCC(CC(=O)Nc2n[nH]c3nc(-c4cccs4)c(Br)cc23)CC1	6.39%	1.61%	5.44%	1.12%	6.22%	-1.25%	3.53%	2.04%	4.21%	4.9%
CC(=O)Nc1cccc(C#Cc2cncnc2Nc2ccc(OCc3cccc(F)c3)c(Cl)c2)n1	2.93%	2.49%	8.73%	1.14%	2.21%	-0.15%	-0.14%	3.24%	1.4%	6.88%
Nc1nc(-c2ccccn2)c(-c2ccc3ncccc3n2)s1	4.69%	5.63%	11.4%	1.02%	1.79%	3.45%	7.4%	-0.56%	-1.5%	6.46%

Structure (SMILES)	inhibition [1]	inhibition [2]	inhibition [3]	inhibition [4]	inhibition [5]	inhibition [6]	inhibition [7]	inhibition [8]	inhibition [9]	inhibition [10]
Cc1cc(O)cc(C)c1/C=C/c1cncc(-c2nn[nH]n2)c1	2.94%	10.7%	50.9%	2.87%	22.2%	7.51%	5.59%	12.1%	59.3%	9.66%
COc1cc(C)c(NC(=O)CN(C)C)cc1Nc1nc(Nc2cccc(F)c2C(N)=O)c2cc[nH]c2n1	28.9%	7.3%	16.9%	1.18%	3.96%	0.9%	3.29%	1.13%	10.8%	2.12%
COc1ccc(-c2nn3ncccc3c2-c2ccnc(Nc3ccc(Cl)c(C(F)(F)F)c3)n2)cc1	1.1%	3.58%	7.86%	0.96%	1.8%	3.16%	5.2%	3.43%	3.24%	2.18%
CS(=O)(=O)Nc1ccc(N/C=C2\C(=O)Nc3ccccc32)cc1	35.9%	9.58%	41.9%	2.98%	18%	11.1%	62.5%	15%	51%	6.47%
NS(=O)(=O)c1cccc(-c2ccc3c(NC(=O)C4CC4)n[nH]c3c2)c1	4.13%	3.24%	9.75%	1.86%	7.06%	-0.86%	1.24%	3.88%	6.54%	0.91%
Cc1nn(C)c2cc(N(C)c3ccnc(Nc4cccc(S(N)(=O)=O)c4)n3)ccc12	6.58%	22.9%	61.2%	7.33%	36.1%	5.29%	15.1%	23.2%	70.1%	18.2%
CCn1c(-c2nonc2N)nc2ccncc21	1.96%	8.83%	7.48%	0.54%	1.96%	2.72%	1.31%	2.31%	3.59%	0.36%
COc1cc2ncn(-c3cc(OCc4ccccc4C(F)(F)F)c(C(N)=O)s3)c2cc1OC	32.7%	47.1%	83.5%	29.5%	79.9%	19.1%	68%	36.6%	84.9%	45%
CC1=C(C(=O)Nc2ccc3[nH]ncc3c2)C(c2ccc(F)cc2)NC(=O)N1 (stereo not given)	5.88%	4.38%	10.7%	1.76%	3.2%	3.58%	3.03%	3.01%	3.64%	3.65%
Cc1nnc(-c2ccc(C)c(-c3ccc(C(=O)Nc4cccc(C#N)c4)cc3)c2)o1	2.91%	7.61%	15.8%	0.78%	2.5%	3.31%	6.79%	3.46%	5.28%	6.49%
CC(C)=Cc1cccc2c1/C(=N/Nc1ccc(S(N)(=O)=O)cc1)C(=O)N2	36.3%	20.3%	64.9%	12.2%	58.5%	7.43%	46.5%	15%	62.5%	17.4%
COc1cccc(-n2ncc3c(N/N=C/c4cccc(F)c4)ncnc32)c1	11.4%	13.6%	49.5%	10.6%	48.1%	6.11%	22.2%	8.22%	41.1%	12.2%
CCn1c(-c2nonc2N)nc2cncc(C(=O)N3CC[C@H](N)C3)c21	3.51%	7.67%	6.08%	4.02%	5.6%	6.8%	8.93%	2.86%	1.28%	4.13%
COc1cc2ncn(-c3cc(OCc4ccccc4Cl)c(C(N)=O)s3)c2cc1OC	21.2%	46.7%	90.5%	30.4%	82.2%	9.35%	69.7%	39.1%	83.3%	41%
NS(=O)(=O)c1ccc(N/N=C2\C(=O)Nc3ccc(C(=O)NCCc4c[nH]cn4)cc32)cc1	43.1%	23.6%	65.6%	15.9%	62.5%	6.94%	14.5%	12.9%	54.9%	38.6%
CCn1c(-c2nonc2N)nc2c(N3CCCC3)nccc21	3.11%	-0.08%	6.63%	1.78%	3.11%	0.33%	0.11%	3.21%	3.61%	3.37%
